Data on 40 compounds can be found in PubChem BioAssay (NCATS).

Values joined by “and” are separate entries in the source; they are usually repeats but may differ in a detail not shown here. Equal values may be shown once. Records with an inconclusive call do not appear. Values without a mark were called inactive. Active and inactive are the calls of the source. Calls come from the whole dose curve; as a rule, active = well fitted cell-killing curve with a large enough effect; inconclusive = small, poorly fitted or top-dose-only effect; inactive = flat fitted curve, though single readings scatter.
Potency is the fitted concentration of half-maximal effect.

The nature of this assay: qHTS of pediatric cancer cell lines to identify multiple opportunities for drug repurposing: Primary screen for DAOY cells (AID 1347090). Note: nearly all actives have a fitted effect of over 55% in size. Conditions: DAOY medulloblastoma viability, CellTiter-Glo luminescence, 48 h; series mostly up to 46 µM; activity change, negative = cytotoxic: at the top concentration. An excerpt:
Drug repurposing or repositioning has been offered as a strategy for drug development in oncology programs. This approach has special potential for childhood cancers and other rare or orphan diseases, where the expected return on new drug development has been a disincentive to pharmaceuticals.
In this project we exploit the poly-pharmacology of drugs to discover new indications via phenotypic screening of a panel of 19 well-characterized cell lines derived from solid tumors seen in children and adolescents. The goal is to identify approved drugs with previously unrecognized anticancer properties that has the potential to reveal new mechanisms and biological processes involved in carcinogenesis or drug resistance. We employed a titration-based paradigm (quantitative high-throughput screening or qHTS), where all compounds were tested at multiple concentrations for their effect on cell viability. Concentration-response curves (CRCs) were derived directly from the primary screen, and both potency and efficacy values were used to identify compounds with robust bioactivity profiles. We screened the NIH Chemical Genomics Center (NCGC) Pharmaceutical Collection (NPC) and Mechanism Interrogation Plate (MIPE) small molecule collections of approved and investigational compounds against these cell lines; and measured metabolically active cells after 48 hours of compound treatment as a proxy for cell viability.
Assay Submitter: Nathalia J. Martinez, National Center for Advancing Translational Sciences, National Institutes of Health, Rockville, MD, USA; email: natalia.martinez@nih.gov
[1] Shen, M et al. Quantitative high-throughput phenotypic screening of pediatric cancer cell lines identifies multiple opportunities for drug repurposing. Oncotarget 2017 Dec 19;9(4):4758-4772. PMID 29435139.
The cells were obtained from University of North Carolina (UNC), Pediatric Preclinical Testing Program (PPT), and Coriell Institute (CI).
qHTS cell viability assay:
Cells were assayed in growth media at a density of 500-1,000 cells/well. Five microliters of cells were dispensed into 1,536-well, white, solid-bottom, TC-treated plates (Greiner Bio One) using a multidrop dispenser and incubated at 37 degrees C, 5% CO2, under a humidified atmosphere for 5 hours. Twenty-three nanoliters of compounds and controls (neutral control DMSO or positive control bortezomib at final concentration of 2.3 µM) were subsequently transferred by Kalypsys pintool. For primary screens, the MIPE collection was tested at 11-point dilutions (final concentrations range from 0.78 nM to 46 µM) and the NPC collection at 8-point dilutions (final concentrations range from 0.59 nM to 46 µM). Compounds tested in follow-up screens were assayed at 11-point dilutions. Cells were incubated for 48 hours, followed by addition of 3 uL of CellTiter-Glo (Promega). After a 15 min incubation at room temperature, samples were analyzed for luminescence intensity using a ViewLux High-throughput CCD imager equipped with clear filters.
Regarding `CC(C)c1nc(CN(C)C(=O)N[C@H](C(=O)N[C@@H](Cc2ccccc2)C[C@H](O)[C@H](Cc2ccccc2)NC(=O)OCc2cncs2)C(C)C)cs1`, the “activity change, negative = cytotoxic” value is -4.72%.
Take `CCN(CC)CCOc1ccc(Nc2ncc3cc(-c4c(Cl)cccc4Cl)c(=O)n(C)c3n2)cc1`: the Potency is 0.187 µM (active).
With `COC(=O)C1=C(C)NC(C)=C(C(=O)OCCCN2CCC(c3ccccc3)(c3ccccc3)CC2)C1c1cccc([N+](=O)[O-])c1` (stereo not given), the “activity change, negative = cytotoxic” value is -9.38%.
With `CCCc1cc(=O)[nH]c(=S)[nH]1`, the Potency entry was “inactive”.
Take `CCC[C@@H]1C[C@@H](C(=O)N[C@@H]([C@H]2O[C@H](SC)[C@H](O)[C@@H](O)[C@H]2O)[C@@H](C)O)N(C)C1`: the Potency result is “inactive”.
As for `CC(C)(S)[C@@H](N)C(=O)O`, the “activity change, negative = cytotoxic” value is 3.08%.
Turning to `COc1c2occc2cc2ccc(=O)oc12`, the Potency entry is “inactive”.
Consider `c1ccc2[nH]c(-c3cscn3)nc2c1`, for which the “activity change, negative = cytotoxic” value is -10.4%.
In the case of `NC(=NCc1ccccc1)NC(=O)c1nc(Cl)c(N)nc1N`, the Potency is 18.7 µM (active).
Same read-out and setting: with `O=C(CCc1ccc(O)cc1)c1c(O)cc(O)cc1O` the figure was 0.118 µM (active).
Consider `C[C@]12CCC(=O)C=C1CC[C@@H]1[C@H]2[C@@H](O)C[C@@]2(C)[C@H]1CC[C@]2(O)C(=O)CO`, for which the “activity change, negative = cytotoxic” value was -3%.
For the compound `N[C@@H](Cc1cc(I)c(Oc2cc(I)c(O)c(I)c2)c(I)c1)C(=O)O`, the Potency entry is “inactive”.
With `C[Se]CCC(N)C(=O)O` (stereo not given), the “activity change, negative = cytotoxic” value was -14% [at 92.7 µM].
For the compound `CC[C@]1(O)C[C@H]2CN(CCc3c([nH]c4ccccc34)[C@@](C(=O)OC)(c3cc4c(cc3OC)N(C=O)[C@H]3[C@@](O)(C(=O)OC)[C@H](OC(C)=O)[C@]5(CC)C=CCN6CC[C@]43[C@@H]65)C2)C1`, the Potency was 59 nM (active) and 26.6 nM (active).
As to `CC(=O)Nc1ccc(O)cc1`, the Potency entry is “inactive”.
On to `CN(C)c1ccc(O)c2c1C[C@H]1C[C@H]3[C@H](N(C)C)C(=O)C(C(N)=O)=C(O)[C@@]3(O)C(=O)C1=C2O`, for which the “activity change, negative = cytotoxic” value was -5.24%.
Take `Cc1cc(C2CCCCC2)n(O)c(=O)c1`: the Potency was 10.6 µM (active).
With `Nc1ncn([C@H]2C[C@H](O)[C@@H](CO)O2)c(=O)n1`, the Potency result is “inactive”.
Turning to `O=C(NC(Cc1cc(=O)[nH]c2ccccc12)C(=O)O)c1ccc(Cl)cc1` (stereo not given), the “activity change, negative = cytotoxic” value was 1.65%.
Turning to `COc1ccc2cc([C@H](C)C(=O)O)ccc2c1`, the Potency result was “inactive”.
Take `CCN(CC)CCOc1ccc(Cc2ccccc2)cc1`: the Potency entry is “inactive”.
On to `COc1cc(C(C)=O)ccc1OCCCN1CCC(c2noc3cc(F)ccc23)CC1`, for which the Potency entry was “inactive”.
`Nc1nc(OCc2ccccc2)c2[nH]cnc2n1`: the “activity change, negative = cytotoxic” value is -27.3%.
Regarding `NNc1nncc2ccccc12`, the Potency result was “inactive”.
For the compound `O=c1c(O)c(-c2ccc(O)cc2O)oc2cc(O)cc(O)c12`, the “activity change, negative = cytotoxic” value is -1.72%.
With `O=C(NOCC1CC1)c1ccc(F)c(F)c1Nc1ccc(I)cc1Cl`, the Potency was 21.1 µM (active) and 11.8 µM (active).
Still for that read-out and setting: with `Oc1ccc(OCc2ccccc2)cc1` the entry was “inactive”; with `NS(=O)(=O)c1cc(C(=O)O)c(NCc2ccco2)cc1Cl`, “inactive”.
Regarding `CC(C)c1ccc2oc3nc(N)c(C(=O)O)cc3c(=O)c2c1`, the “activity change, negative = cytotoxic” value was -16.1%.
On the same count and under the same terms, with `c1cnc2cc3c(cc2n1)C1CNCC3C1` the figure was 3.16%.
`Clc1ccc(C(Cn2ccnc2)OCc2c(Cl)cccc2Cl)c(Cl)c1` (stereo not given): the Potency entry is “inactive”.
For `C[C@H](Cn1cnc2c(N)ncnc21)OCP(=O)(O)O`, the “activity change, negative = cytotoxic” value is 7.79%.
In the case of `COc1cc(Nc2c(C#N)cnc3cc(OCCCN4CCN(C)CC4)c(OC)cc23)c(Cl)cc1Cl`, the Potency was 13.3 µM (active) and 23.5 µM (active).
Still for that read-out and setting: with `CN(C)[C@@H](CCOc1cccc2ccccc12)c1ccccc1` the entry was “inactive”; with `O=c1ccc2ccc(O)c(O)c2o1`, 7.43 µM (active).
As to `O=P(O)(O)C(O)(Cn1ccnc1)P(=O)(O)O`, the “activity change, negative = cytotoxic” value was 8.26% [at 16.1 µM].
As to `CC1(C)NC(=O)N(c2ccc([N+](=O)[O-])c(C(F)(F)F)c2)C1=O`, the Potency result was “inactive”.
On the same count and under the same terms, with `Cc1cc(Cl)ccc1OCCCC(=O)NO` the figure was 9.35 µM (active); with `CS(=O)(=O)OCCCCOS(C)(=O)=O`, “inactive”.
For the compound `CC(C)Oc1ccc2c(=O)c(-c3ccccc3)coc2c1`, the “activity change, negative = cytotoxic” value is -20.5%.
